Values joined by “and” are separate entries in the source; they are usually repeats but may differ in a detail not shown here. Equal values may be shown once. Some structures have more than one record in an assay (separate samples or runs), and their calls can disagree. Active and inactive are the calls of the source. Rule for the calls: active = hit-call score of the fitted dose curve at least 0.9, where 1 is the maximum; inactive = score below 0.9.

The target of assay [1] is Bile acid receptor (Homo sapiens) (UniProt Q96RI1). Briefly: ATG_IR1_CIS: Attagene CIS-FACTORIAL HepG2 Assay for human Nuclear Receptor Subfamily 1 Group H Member 4 (NR1H4), IR1 submotif (AID 2282946). The conditions noted are these: IR1 reporter transcription, actives raise or lower the signal. A digest of the protocol: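 Cells (human HepG2) carry transiently transfected cis-promoter reporter transcription units. Compounds are incubated 24 h, total RNA is reverse-transcribed and amplified, and labelled fragments are resolved by capillary electrophoresis. Curves use DMSO as baseline.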

A short description of assay [2]: ATG_GRE_CIS: Attagene CIS-FACTORIAL HepG2 Assay for human Glucocorticoid Response Elements (GRE) (AID 2282947). The conditions noted are these: HepG2 GRE cis-reporter, Attagene multiplex mRNA; actives raise or lower the signal. The procedure, abridged: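 Assay uses human hepatoma HepG2 cells transfected with cis-promoter reporter units, exposed 24 h. mRNA from reporters detected by RT-PCR plus capillary electrophoresis; DMSO serves as negative control and baseline.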

Assay [3] is described as follows: ATG_ISRE_CIS: Attagene CIS-FACTORIAL HepG2 Assay for human Interferon Regulatory Factor 1 (IRF1) binding to an Interferon-Stimulated Response Element (ISRE) (AID 2282948). The conditions noted are these: HepG2 ISRE cis-reporter (Attagene), mRNA transcription readout; actives raise or lower the signal. The procedure, abridged:
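Transfected HepG2 (multiple reporter transcription units, cis elements) dosed 24 h. RNA → oligo(dT) RT → PCR → 6-FAM primer extension → HpaI → CE. DMSO = negative control/baseline.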

Assay [4] is described as follows: ATG_M_32_CIS: Attagene CIS-FACTORIAL HepG2 Assay for M32 Transcription Factor (Internal Marker) (AID 2282949).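 Note: background control marker of the multiplexed CIS panel rather than a real target.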 Conditions: HepG2 Attagene cis-factorial M32 reporter, mRNA; actives raise or lower the signal. The procedure, abridged:
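Following 24 h chemical exposure of HepG2 cells transiently expressing cis-promoter reporter constructs, reporter transcript levels were determined by RT-PCR with fluorescent labelling and capillary electrophoresis, then fitted bidirectionally against DMSO.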

The nature of assay [5]: ATG_M_06_CIS: Attagene CIS-FACTORIAL HepG2 Assay for M06 Transcription Factor (Internal Marker) (AID 2282950). Conditions: HepG2 Attagene CIS-FACTORIAL M06 internal marker reporter; actives raise or lower the signal. The procedure, abridged: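 Read-out is fluorescence of labelled reporter cDNA fragments resolved by capillary electrophoresis after RT-PCR. Cells: HepG2 carrying transfected cis-promoter reporter units, treated 24 h. Gain or loss of signal fitted relative to DMSO.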

Assay [6] addresses Hypoxia-inducible factor 1-alpha (Homo sapiens) (UniProt Q16665). As to the kind of experiment: ATG_HIF1a_CIS: Attagene CIS-FACTORIAL HepG2 Assay for human Hypoxia Inducible Factor 1 (HIF1A) (AID 2282951). The conditions noted are these: HepG2 Attagene cis-factorial HIF1a reporter transcription; actives raise or lower the signal. The procedure, abridged: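 Endogenous-TF cis reporter readout, human HepG2 cells, 24 h incubation; mRNA detected via RT-PCR and capillary electrophoresis fluorescence; DMSO-normalised bidirectional fitting.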

Assay [7] deals with Hepatocyte nuclear factor 6 (Homo sapiens) (UniProt Q9UBC0). Briefly: ATG_HNF6_CIS: Attagene CIS-FACTORIAL HepG2 Assay for human Hepatocyte Nuclear Factor 6 (HNF6) (AID 2282952). Conditions: HepG2 Attagene cis-factorial HNF6 reporter transcription; actives raise or lower the signal. The procedure, abridged: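 Multiplexed mRNA reporter assay in transfected HepG2; 24 h dosing; RT-PCR plus capillary electrophoresis fluorescence; DMSO-referenced bidirectional curve fitting.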

Assay [8] concerns the target Heat shock factor protein 1 (Homo sapiens) (UniProt Q00613). Briefly: ATG_HSE_CIS: Attagene CIS-FACTORIAL HepG2 Assay for human Heat Shock Transcription Factor 1 (HSE) (AID 2282953). The conditions noted are these: HepG2 HSE cis-reporter, Attagene RNA transcription; actives raise or lower the signal. A digest of the protocol:
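HepG2, transient MRTU transfection, cis-promoter reporters (endogenous TF activity). 24 h compound. RNA → oligo(dT) RT → PCR → 6-FAM primer extension → HpaI cut → CE. Bidirectional fit vs DMSO.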

Assay [9] is described as follows: ATG_MRE_CIS: Attagene CIS-FACTORIAL HepG2 Assay for human Metal Responsive Element (MRE) (AID 2282954). Conditions: HepG2 MRE cis-reporter transcription, Attagene multiplex; actives raise or lower the signal. A digest of the protocol:
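After a 24 h chemical exposure, transiently transfected HepG2 cells yield RNA whose reporter sequences are amplified, FAM-labelled and sized by capillary electrophoresis. Curves are fitted bidirectionally relative to DMSO.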

Assay [10] is described as follows: ATG_PBREM_CIS: Attagene CIS-FACTORIAL HepG2 Assay for human Phenobarbital-responsive Enhancer Module (PBREM) (AID 2282955). Conditions: HepG2 PBREM cis-reporter, Attagene multiplexed transcription; actives raise or lower the signal. A digest of the protocol: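 Readout: reporter mRNA, fluorescent RT-PCR fragments separated by capillary electrophoresis. System: HepG2 transiently transfected with cis-regulated reporter units. Exposure: 24 h. Analysis: bidirectional, DMSO baseline.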

Sequence of Hepatocyte nuclear factor 6 (Homo sapiens) (Q9UBC0 whole entry, looked up): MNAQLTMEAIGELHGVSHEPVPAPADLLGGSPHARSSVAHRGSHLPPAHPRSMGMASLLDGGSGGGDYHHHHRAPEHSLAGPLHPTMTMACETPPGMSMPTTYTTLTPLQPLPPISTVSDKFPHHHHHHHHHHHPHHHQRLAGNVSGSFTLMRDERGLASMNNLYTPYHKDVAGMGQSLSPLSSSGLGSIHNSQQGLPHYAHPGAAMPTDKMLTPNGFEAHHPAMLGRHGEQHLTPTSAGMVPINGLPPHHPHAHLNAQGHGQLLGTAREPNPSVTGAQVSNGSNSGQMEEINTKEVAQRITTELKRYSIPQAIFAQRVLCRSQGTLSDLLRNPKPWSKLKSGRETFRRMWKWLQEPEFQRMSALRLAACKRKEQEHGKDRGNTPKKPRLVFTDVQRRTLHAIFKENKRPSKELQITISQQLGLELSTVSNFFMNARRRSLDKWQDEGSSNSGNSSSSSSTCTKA
Sequence of Bile acid receptor (Homo sapiens) (Q96RI1 whole entry, looked up, the tested form may be a part): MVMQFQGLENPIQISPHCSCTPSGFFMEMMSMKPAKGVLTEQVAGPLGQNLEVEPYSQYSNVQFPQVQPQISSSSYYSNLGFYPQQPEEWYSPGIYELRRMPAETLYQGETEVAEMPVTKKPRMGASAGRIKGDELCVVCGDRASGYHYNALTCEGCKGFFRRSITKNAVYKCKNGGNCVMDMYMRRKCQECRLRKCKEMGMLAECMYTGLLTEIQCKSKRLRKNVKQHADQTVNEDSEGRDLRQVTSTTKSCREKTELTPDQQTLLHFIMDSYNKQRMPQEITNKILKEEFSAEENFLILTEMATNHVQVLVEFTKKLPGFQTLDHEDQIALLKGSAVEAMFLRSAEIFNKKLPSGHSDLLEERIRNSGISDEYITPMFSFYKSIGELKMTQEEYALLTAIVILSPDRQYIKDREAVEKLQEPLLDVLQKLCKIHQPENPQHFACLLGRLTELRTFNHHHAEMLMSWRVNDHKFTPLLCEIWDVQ
Sequence of Heat shock factor protein 1 (Homo sapiens) (Q00613 whole entry, looked up): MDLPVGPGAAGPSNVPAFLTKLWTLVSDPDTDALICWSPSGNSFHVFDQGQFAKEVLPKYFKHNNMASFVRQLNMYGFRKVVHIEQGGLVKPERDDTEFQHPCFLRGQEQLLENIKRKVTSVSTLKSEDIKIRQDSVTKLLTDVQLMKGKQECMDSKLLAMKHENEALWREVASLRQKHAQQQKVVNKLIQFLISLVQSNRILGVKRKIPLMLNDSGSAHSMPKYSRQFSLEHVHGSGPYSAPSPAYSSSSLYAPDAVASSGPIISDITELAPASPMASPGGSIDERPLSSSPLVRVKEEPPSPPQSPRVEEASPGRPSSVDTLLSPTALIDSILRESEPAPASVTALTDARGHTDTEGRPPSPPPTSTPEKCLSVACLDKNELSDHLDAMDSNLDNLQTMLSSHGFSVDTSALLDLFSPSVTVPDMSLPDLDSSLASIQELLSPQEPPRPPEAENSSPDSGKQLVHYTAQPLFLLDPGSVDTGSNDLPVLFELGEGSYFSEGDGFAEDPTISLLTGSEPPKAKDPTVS
Sequence of Hypoxia-inducible factor 1-alpha (Homo sapiens) (Q16665 whole entry, looked up): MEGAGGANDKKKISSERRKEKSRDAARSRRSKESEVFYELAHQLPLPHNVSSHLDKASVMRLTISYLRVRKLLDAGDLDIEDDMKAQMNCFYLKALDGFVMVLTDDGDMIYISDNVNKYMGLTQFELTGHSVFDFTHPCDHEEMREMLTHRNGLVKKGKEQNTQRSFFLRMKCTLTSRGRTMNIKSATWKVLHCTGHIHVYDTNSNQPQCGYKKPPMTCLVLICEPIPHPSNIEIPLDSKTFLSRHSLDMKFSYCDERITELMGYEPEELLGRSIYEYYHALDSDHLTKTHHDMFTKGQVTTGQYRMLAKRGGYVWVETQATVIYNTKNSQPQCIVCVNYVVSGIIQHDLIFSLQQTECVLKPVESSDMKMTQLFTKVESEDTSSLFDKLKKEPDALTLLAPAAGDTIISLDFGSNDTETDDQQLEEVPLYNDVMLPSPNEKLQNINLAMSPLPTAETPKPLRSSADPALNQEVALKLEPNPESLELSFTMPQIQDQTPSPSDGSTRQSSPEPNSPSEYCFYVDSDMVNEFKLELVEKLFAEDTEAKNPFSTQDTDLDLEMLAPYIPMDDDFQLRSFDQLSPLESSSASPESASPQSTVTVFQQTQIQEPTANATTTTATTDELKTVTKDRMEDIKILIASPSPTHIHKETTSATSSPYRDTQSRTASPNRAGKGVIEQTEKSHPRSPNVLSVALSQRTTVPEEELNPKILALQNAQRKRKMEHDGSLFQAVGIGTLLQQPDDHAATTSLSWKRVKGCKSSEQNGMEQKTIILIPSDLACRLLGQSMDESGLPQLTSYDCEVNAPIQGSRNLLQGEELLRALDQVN

A word on the AC50: it is the midpoint of the concentration-response curve, whichever way the signal moves. On to `c1cc[c]([Hg][c]2ccccc2)cc1`, for which the compound was called inactive in assay [1], in [2], in [3], in [4], in [5] and in [6]. Further, the call in assay [7] and in [8] was inactive. Moreover, the AC50 in assay [9] was 14.4 µM (active).

As to `C[C@@H]1C[C@@H]([C@H](O)CC2CC(=O)NC(=O)C2)C(=O)[C@@H](C)C1`, the AC50 in [1] was 0.304 µM (active); in assay [6], 119 nM (active) and 22.9 µM (active); in [8], 2.68 µM (active) and 1.53 µM (active). Further, the result in [1], in assay [4], in assay [5], in [6], in [7] and in [8] was inactive. Further, the compound was called inactive in assay [9].

For `O=C(Nc1ccc2[nH]ccc2c1)c1cc2cc(F)ccc2n1Cc1cccc(F)c1`, the AC50 is 2.93 µM (active) in [1]; 17.6 µM (active) in [2]; 18.2 µM (active) in assay [3]; 18.3 µM (active) in [7]; 20.7 µM (active) in assay [8]; 11 µM (active) in assay [9]. Further, the AC50 in assay [10] was 17.3 µM (active). Further, the compound was classed as inactive in assay [4], in assay [5] and in assay [6].

For the compound `ClC1(Cl)C2(Cl)C3(Cl)C4(Cl)C(Cl)(Cl)C5(Cl)C3(Cl)C1(Cl)C5(Cl)C24Cl` (stereo unspecified), the compound was classed as inactive in [1], in [2], in assay [3], in assay [4], in assay [5] and in [6]. Besides, the compound was called inactive in [7], in [8] and in assay [9].

For the compound `CC(C)(C)CC(C)(C)c1ccc(O)cc1`, the AC50 in assay [1] is 16.3 µM (active); in assay [6] it was 0.932 nM (active) and 20.1 µM (active). Moreover, the compound was classed as inactive in [1], in assay [2], in assay [4], in [5], in assay [6] and in [7]. The compound was called inactive in assay [8] and in assay [9].

For `NC(=S)Nc1ccccc1`, the result in assay [1], in [2], in assay [3], in assay [4], in assay [5] and in assay [6] was inactive. In addition, the result in assay [7], in assay [8] and in [9] was inactive.

As to `O=[N+]([O-])c1ccc2c3c(cccc13)CC2`, the outcome in [1], in [2], in [3], in [4], in assay [5] and in assay [7] was inactive. The compound was classed as inactive in assay [9]. Besides, the AC50 in [6] is 26.7 µM (active).

In the case of `COc1ccc(OC)c(C=O)c1`, the compound was classed as inactive in assay [1], in assay [2], in assay [3], in assay [4], in assay [5] and in [6]. Besides, the compound was called inactive in assay [8] and in [9].

In the case of `CCSC(C)CC1CC(=O)C(C(CC)=NOC/C=C/Cl)=C(O)C1` (stereo unspecified), the compound was called inactive in [1], in assay [2], in assay [3], in assay [4], in assay [5] and in assay [6]. Further, the compound was called inactive in assay [7], in assay [8] and in assay [9].

In the case of `CCNc1nc(NC(C)(C)C)nc(SC)n1`, the compound was called inactive in assay [1], in [2], in assay [4], in assay [5], in assay [6] and in assay [7]. Moreover, the call in assay [8] was inactive. The figures for the AC50 in assay [3] and in assay [9] were 100 µM (active) and 118 µM (active), respectively.

As to `C=CC(=O)N(C)C`, the compound was called inactive in assay [1], in assay [2], in assay [3], in assay [4], in assay [5] and in assay [6]. Further, the outcome in assay [7], in assay [8] and in assay [9] was inactive.

As to `Clc1ccc(C2(Cn3cncn3)CC(Br)CO2)c(Cl)c1` (stereo unspecified), the call in assay [1], in assay [2], in [3], in assay [4], in assay [5] and in assay [7] was inactive. Besides, the AC50 in assay [6] was 26 µM (active); in [8], 177 µM (active); in [9] it was 145 µM (active); in assay [10], 6.34 µM (active).

In the case of `Oc1ccc(-c2ccccc2)cc1`, the call in assay [1], in assay [2], in assay [4], in [5], in assay [6] and in assay [7] was inactive. Moreover, the AC50 in assay [3] was 179 µM (active); in assay [9], 149 µM (active); in assay [10] it was 176 µM (active).

With `O=C(c1ccccc1)C(Cl)Cl`, the AC50 in assay [1] was 5.81 µM (active); in assay [3], 14.9 µM (active); in assay [9], 26.7 µM (active). Moreover, the call in [2], in [4], in assay [5], in assay [6] and in assay [8] was inactive.

With `CC(C)C1CCC(Cc2ccc(Cl)cc2)C1(O)Cn1cncn1` (stereo unspecified), the call in assay [1], in [2], in assay [3], in assay [4], in assay [5] and in [6] was inactive. In addition, the result in assay [7], in assay [8] and in assay [10] was inactive. Moreover, the AC50 in [9] is 11 µM (active).

Consider `CNC(=O)O/N=C/C(C)(C)S(C)=O` (stereo unspecified), for which the compound was called inactive in assay [1], in [2], in assay [3], in [4], in assay [5] and in assay [6]. Further, the outcome in assay [7], in assay [9] and in assay [10] was inactive. For the same compound, the half-maximal activity concentration (AC50) in [8] was 154 µM (active).

Take `C[C@@H](Oc1ccc(Cl)cc1Cl)C(=O)O`: the compound was classed as inactive in [1], in assay [2], in [3], in [4], in [5] and in assay [6]. In addition, the outcome in assay [7], in assay [8] and in [9] was inactive.

As for `Nc1ncc([N+](=O)[O-])s1`, the outcome in assay [1], in assay [2], in assay [3], in assay [4], in assay [5] and in [6] was inactive. For the same compound, the outcome in assay [7], in assay [8] and in assay [9] was inactive.

With `O=C(Cl)c1ccc(Cl)cc1`, the outcome in assay [1], in assay [2], in [3], in assay [4], in [5] and in assay [6] was inactive. Also, the compound was classed as inactive in assay [7], in assay [8] and in [9].

Regarding `COP(=O)(OC)OC`, the compound was called inactive in [1], in [2], in [3], in assay [4], in assay [5] and in [6]. Further, the call in [7], in assay [8], in assay [9] and in assay [10] was inactive.

For the compound `ClCc1cccnc1`, the result in assay [1], in [3], in assay [4], in [5], in [6] and in [7] was inactive. Further, the call in assay [8] and in [10] was inactive. Besides, the figures for the AC50 in assay [2] and in assay [9] were 72.5 µM (active) and 45.9 µM (active), respectively.

Take `CCc1ccccc1C`: the compound was called inactive in assay [1], in assay [2], in assay [3], in assay [4], in assay [5] and in assay [6]. For the same compound, the compound was classed as inactive in [8] and in assay [9].

As to `Cl/C=C\C[N+]12CN3CN(CN(C3)C1)C2`, the figures for the AC50 in [1], in assay [3] and in [8] were 44.6 µM (active), 100 µM (active) and 158 µM (active), respectively. Besides, the outcome in assay [2], in [4], in assay [5], in assay [6], in assay [7] and in assay [9] was inactive. In addition, the outcome in assay [10] was inactive.

For the compound `COC[C@H](C)N(C(=O)CCl)c1c(C)csc1C`, the compound was classed as inactive in [1], in assay [2], in assay [3], in assay [4], in [5] and in assay [6]. The call in assay [7], in [8] and in assay [9] was inactive.
